Measured values reported in the supplement of paper PMC10849652.
Targets with a hit are over-represented here; the source holds about 8,800 in all. About 0.5% of all pairs of compound and target were hits.

What was measured:
Assay in all cases: log2 fold change, soluble protein after heating vs DMSO (PISA); higher = thermal stabilisation; K562 lysate, 10 uM; active = over 0.2 and 3.5 SD of the protein, either way, in both replicates (recomputed)
erlotinib = compound: C#Cc1cccc(Nc2ncnc3cc(OCCOC)c(OCCOC)cc23)c1 [erlotinib]
Summary of the method: (§1)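 K562 pellets were dounce-homogenised in PBS pH 7.4 with 1 mM MgCl2, and the crude extract at 1 mg/mL protein was treated with 10 μM compound for 30 min. Aliquots were heated for 3 min across 48°C-58°C, pooled, and brought to 0.5% NP-40 at 4°C; soluble protein was the supernatant after 21,000xg for 90 min. Soluble protein was quantified by TMTpro 16plex LC-MS/MS with channel sums equalised, and reported as log2 fold change in thermal stability against DMSO controls, with values from duplicates.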

[1] = compound: C/C(=N\NC(=O)C1=CC(=CC=C1)S(=O)(=O)N2CCOCC2)/C3=C(C=CC(=C3)Cl)O
Summary of the method: as §1

[2] = compound: C1=CC(=CC=C1C2=NC3=C(N2)C=C(C=C3)C(=O)N)OC4=CC=C(C=C4)Cl
Summary of the method: as §1

[3] = compound: C1=CC2=C(C=CC(=C2)/C=C\3/C(=O)NC(=NCC4=CC=CS4)S3)N=C1
Summary of the method: as §1

[4] = compound: C1=CC2=NC=CN=C2C=C1/C=C/3\C(=O)NC(=O)S3
Summary of the method: as §1

[5] = compound: C1=CC=C(C=C1)C2=NC(=C(N2)C3=CC=NC=C3)C4=CC(=C(C=C4)Cl)O
Summary of the method: as §1

[6] = compound: C1=CC=C2C(=C1)C3=NNC4=CC=CC(=C43)C2=O
Summary of the method: as §1

[7] = compound: C1CCN(C1)C(=O)NC2=CC=CC(=C2)NC3=NC=C(C(=N3)NCCC4=CN=CN4)Br
Summary of the method: as §1

[8] = compound: C1CN(CCC1(CC2=CC=C(C=C2)Cl)N)C3=NC=NC4=C3C=CN4
Summary of the method: as §1

IRAK-1-4 Inhibitor I = compound: C1COCCN1CCN2C3=CC=CC=C3N=C2NC(=O)C4=CC(=CC=C4)[N+](=O)[O-] [IRAK-1-4 Inhibitor I]
Summary of the method: as §1

ibrutinib = compound: C=CC(=O)N1CCC[C@@H](n2nc(-c3ccc(Oc4ccccc4)cc3)c3c(N)ncnc32)C1 [ibrutinib]
Summary of the method: as §1

[9] = compound: CC(=O)c1cnc2ccc(-c3cc(Cl)c(O)c(Cl)c3)nc2c1N[C@H]1CC[C@H](CN(C)C)CC1
Summary of the method: as §1

ralimetinib = compound: CC(C)(C)Cn1c(N)nc2ccc(-c3[nH]c(C(C)(C)C)nc3-c3ccc(F)cc3)nc21 [ralimetinib]
Summary of the method: as §1

[10] = compound: CC(C)(O)CC(=O)NCCn1ccc2ncnc(Nc3ccc(Oc4cccc(C(F)(F)F)c4)c(Cl)c3)c21
Summary of the method: as §1

[11] = compound: CC(C)C1=C2N=C(C=C(N2N=C1)NCC3=CC=CC=C3)NCCCCCCN
Summary of the method: as §1

[12] = compound: CC1=C(C(CC(=O)N1)C2=CC=C(C=C2)C(F)(F)F)C(=O)NC3=C(C=C4C(=C3)C=NN4)F
Summary of the method: as §1

[13] = compound: CC1=C(C2=C(C=C1)C(=O)C3=CC=CC=C3N2CCCN)C
Summary of the method: as §1

[14] = compound: CC1=C(C=C(C=C1)NC(=O)C2=CC(=CC=C2)C(C)(C)C#N)NC3=CC4=C(C=C3)N=CN(C4=O)C
Summary of the method: as §1

[15] = compound: CC1=C(C=C(C=C1)NC(=O)C2=CC(=CC=C2)N(C)C)NC(=O)C3=CC=C(C=C3)O
Summary of the method: as §1

[16] = compound: CC1=CC=C(C=C1)SC2=C3C=C(SC3=CN=C2)C(=O)N
Summary of the method: as §1

Measured: log2 fold change

DHRS1 (UniProt Q96LJ7)
UniProt Q96LJ7, sequence (Q96LJ7 whole entry, looked up): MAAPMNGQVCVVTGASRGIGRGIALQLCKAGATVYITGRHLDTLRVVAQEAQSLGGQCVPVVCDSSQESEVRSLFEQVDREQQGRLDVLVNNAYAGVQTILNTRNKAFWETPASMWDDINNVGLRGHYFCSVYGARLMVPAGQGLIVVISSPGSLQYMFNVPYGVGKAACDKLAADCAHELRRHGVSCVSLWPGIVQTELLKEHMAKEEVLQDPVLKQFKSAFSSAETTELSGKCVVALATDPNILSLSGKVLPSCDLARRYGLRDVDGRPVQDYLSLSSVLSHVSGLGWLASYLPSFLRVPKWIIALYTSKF
active: [1] 0.898 | [5] 0.654
inactive: erlotinib 0.024 | [2] -0.017 | [3] -0.008 | [4] -0.036 | [6] 0.05 | [7] -0.052 | [8] 0.105 | IRAK-1-4 Inhibitor I -0.051 | ibrutinib -0.057 | [9] -0.037 | ralimetinib 0.01 | [10] 0.089 | [11] 0.058 | [12] 0.024 | [13] -0.104 | [14] 0.001 | [15] -0.035 | [16] -0.001

CUEDC2 (UniProt Q9H467)
UniProt Q9H467, sequence (Q9H467 whole entry, looked up): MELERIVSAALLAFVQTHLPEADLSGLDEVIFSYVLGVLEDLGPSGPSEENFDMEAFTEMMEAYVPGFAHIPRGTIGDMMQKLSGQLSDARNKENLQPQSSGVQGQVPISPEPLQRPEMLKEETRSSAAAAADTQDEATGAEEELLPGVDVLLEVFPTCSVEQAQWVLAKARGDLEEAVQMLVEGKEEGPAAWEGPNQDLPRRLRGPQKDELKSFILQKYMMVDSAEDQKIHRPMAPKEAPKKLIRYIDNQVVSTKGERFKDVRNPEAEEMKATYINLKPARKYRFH
inactive: erlotinib -0.011 | [1] 0.044 | [2] 0.032 | [3] 0.035 | [4] -0.02 | [5] 0 | [6] -0.039 | [7] 0.029 | [8] -0.106 | IRAK-1-4 Inhibitor I 0.013 | ibrutinib 0.056 | [9] 0.044 | ralimetinib 0.001 | [10] -0.032 | [11] 0.026 | [12] -0.027 | [13] -0.014 | [14] 0.052 | [15] 0.018 | [16] -0.082

COG5 isoform 2 (UniProt Q9UP83)
inactive: erlotinib 0.073 | [1] 0.016 | [2] -0.044 | [3] 0.001 | [4] -0.004 | [5] 0.019 | [6] 0.031 | [7] 0.019 | [8] 0.043 | IRAK-1-4 Inhibitor I -0.001 | ibrutinib 0.061 | [9] -0.036 | ralimetinib 0.074 | [10] -0.027 | [11] 0.037 | [12] -0.005 | [13] 0.04 | [14] -0.016 | [15] 0.073 | [16] 0.052

CSPP1 (UniProt Q1MSJ5)
UniProt Q1MSJ5, sequence (Q1MSJ5 whole entry, looked up): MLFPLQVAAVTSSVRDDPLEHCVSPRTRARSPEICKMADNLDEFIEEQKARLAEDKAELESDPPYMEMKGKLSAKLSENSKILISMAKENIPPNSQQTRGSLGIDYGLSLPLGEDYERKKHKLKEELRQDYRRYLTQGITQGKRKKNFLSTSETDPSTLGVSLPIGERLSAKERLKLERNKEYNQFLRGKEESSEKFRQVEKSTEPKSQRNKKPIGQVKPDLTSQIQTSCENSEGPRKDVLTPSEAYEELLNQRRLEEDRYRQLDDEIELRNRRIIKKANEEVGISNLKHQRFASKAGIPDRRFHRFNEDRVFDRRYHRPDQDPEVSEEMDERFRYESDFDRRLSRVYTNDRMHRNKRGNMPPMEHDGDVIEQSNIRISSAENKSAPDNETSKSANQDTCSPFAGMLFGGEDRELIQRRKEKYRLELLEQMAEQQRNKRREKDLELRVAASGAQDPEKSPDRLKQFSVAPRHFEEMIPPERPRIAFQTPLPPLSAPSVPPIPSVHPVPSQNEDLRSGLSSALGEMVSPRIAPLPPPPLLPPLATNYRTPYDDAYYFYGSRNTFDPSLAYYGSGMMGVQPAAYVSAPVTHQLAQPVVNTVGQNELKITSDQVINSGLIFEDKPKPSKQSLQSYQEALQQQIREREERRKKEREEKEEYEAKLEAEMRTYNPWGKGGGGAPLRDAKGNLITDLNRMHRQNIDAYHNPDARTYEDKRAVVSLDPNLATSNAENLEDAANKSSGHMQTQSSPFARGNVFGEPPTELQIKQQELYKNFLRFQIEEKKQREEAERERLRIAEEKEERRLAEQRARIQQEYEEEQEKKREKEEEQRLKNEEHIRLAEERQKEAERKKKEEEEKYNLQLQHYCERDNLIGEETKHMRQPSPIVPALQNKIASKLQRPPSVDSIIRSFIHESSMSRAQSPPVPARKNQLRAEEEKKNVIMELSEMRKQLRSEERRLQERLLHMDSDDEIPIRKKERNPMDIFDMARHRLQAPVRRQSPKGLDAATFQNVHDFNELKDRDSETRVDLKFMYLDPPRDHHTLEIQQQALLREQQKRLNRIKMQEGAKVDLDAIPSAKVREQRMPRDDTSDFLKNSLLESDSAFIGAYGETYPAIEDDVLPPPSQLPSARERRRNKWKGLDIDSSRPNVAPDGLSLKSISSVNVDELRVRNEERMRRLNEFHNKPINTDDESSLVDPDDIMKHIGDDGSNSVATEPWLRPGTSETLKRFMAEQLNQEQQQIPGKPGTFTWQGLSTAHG
inactive: erlotinib -0.028 | [1] -0.094 | [2] 0.079 | [3] 0.017 | [4] -0.088 | [5] 0.021 | [6] -0.137 | [7] -0.02 | [8] 0.007 | IRAK-1-4 Inhibitor I -0.026 | ibrutinib 0.052 | [9] 0 | ralimetinib 0 | [10] 0.026 | [11] -0.023 | [12] 0 | [13] -0.015 | [14] -0.074 | [15] -0.006 | [16] 0.084

DHFR (UniProt P00374)
UniProt P00374, sequence (P00374 whole entry, looked up): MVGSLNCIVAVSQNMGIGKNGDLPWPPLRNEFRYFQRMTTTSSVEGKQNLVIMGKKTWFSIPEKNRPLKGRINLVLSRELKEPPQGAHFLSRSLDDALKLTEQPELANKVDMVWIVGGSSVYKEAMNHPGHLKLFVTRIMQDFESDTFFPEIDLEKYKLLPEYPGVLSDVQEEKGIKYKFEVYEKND
inactive: erlotinib 0.031 | [1] 0.046 | [2] -0.023 | [3] -0.019 | [4] 0.045 | [5] 0.025 | [6] -0.01 | [7] 0.034 | [8] 0.019 | IRAK-1-4 Inhibitor I -0.055 | ibrutinib -0.013 | [9] 0.155 | ralimetinib -0.058 | [10] 0.016 | [11] 0.024 | [12] -0.018 | [13] -0.013 | [14] -0.029 | [15] 0.025 | [16] 0.033

COQ8A (UniProt Q8NI60)
UniProt Q8NI60, sequence (Q8NI60 whole entry, looked up): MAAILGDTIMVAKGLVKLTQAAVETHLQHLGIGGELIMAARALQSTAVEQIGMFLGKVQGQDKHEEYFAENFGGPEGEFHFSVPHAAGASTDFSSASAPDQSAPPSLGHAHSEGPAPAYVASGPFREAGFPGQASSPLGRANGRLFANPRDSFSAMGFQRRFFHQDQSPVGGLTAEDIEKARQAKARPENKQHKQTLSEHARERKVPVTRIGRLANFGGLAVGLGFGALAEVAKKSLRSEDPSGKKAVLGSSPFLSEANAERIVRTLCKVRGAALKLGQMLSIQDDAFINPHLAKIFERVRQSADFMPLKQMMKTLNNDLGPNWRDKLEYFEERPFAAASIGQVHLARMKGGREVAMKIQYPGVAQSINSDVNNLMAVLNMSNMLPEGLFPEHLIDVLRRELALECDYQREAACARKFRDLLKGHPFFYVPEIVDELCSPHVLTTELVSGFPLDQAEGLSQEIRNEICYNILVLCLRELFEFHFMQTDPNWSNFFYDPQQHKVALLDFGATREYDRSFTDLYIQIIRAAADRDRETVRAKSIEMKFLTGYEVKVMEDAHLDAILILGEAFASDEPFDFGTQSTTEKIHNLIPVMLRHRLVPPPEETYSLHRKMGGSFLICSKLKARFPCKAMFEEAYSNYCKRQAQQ
active: [9] 0.611
inactive: erlotinib 0.154 | [1] 0.014 | [2] -0.057 | [3] 0.008 | [4] -0.083 | [5] 0.029 | [6] 0.105 | [7] -0.01 | [8] 0.007 | IRAK-1-4 Inhibitor I -0.034 | ibrutinib -0.061 | ralimetinib 0.143 | [10] 0.115 | [11] -0.009 | [12] -0.139 | [13] -0.074 | [14] -0.04 | [15] 0 | [16] -0.068

CXXC1 isoform 2 (UniProt Q9P0U4)
inactive: erlotinib 0.02 | [1] -0.031 | [2] -0.051 | [3] 0.029 | [4] -0.085 | [5] -0.036 | [6] -0.088 | [7] 0.082 | [8] 0.04 | IRAK-1-4 Inhibitor I 0.059 | ibrutinib -0.034 | [9] -0.078 | ralimetinib 0.013 | [10] -0.089 | [11] -0.005 | [12] -0.01 | [13] 0.082 | [14] 0.004 | [15] 0.061 | [16] -0.155

CTPS2 (UniProt Q9NRF8)
inactive: erlotinib -0.009 | [1] -0.008 | [2] -0.016 | [3] -0.01 | [4] 0.01 | [5] -0.008 | [6] 0 | [7] -0.021 | [8] -0.015 | IRAK-1-4 Inhibitor I -0.006 | ibrutinib 0.021 | [9] 0.006 | ralimetinib 0.017 | [10] -0.026 | [11] -0.011 | [12] 0.008 | [13] -0.004 | [14] 0.009 | [15] 0.005 | [16] -0.009

COX20 isoform 2 (UniProt Q5RI15)
UniProt Q5RI15, sequence (Q5RI15 whole entry, looked up): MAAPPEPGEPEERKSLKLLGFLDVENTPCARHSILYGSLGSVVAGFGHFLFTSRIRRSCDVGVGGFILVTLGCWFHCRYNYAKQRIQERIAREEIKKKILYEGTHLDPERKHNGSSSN
inactive: erlotinib 0.022 | [1] 0.004 | [2] -0.018 | [3] -0.001 | [4] -0.129 | [5] 0.016 | [6] -0.036 | [7] -0.09 | [8] 0.034 | IRAK-1-4 Inhibitor I 0.048 | ibrutinib 0.28 | [9] 0.017 | ralimetinib 0.084 | [10] 0.032 | [11] -0.003 | [12] -0.007 | [13] -0.04 | [14] 0.003 | [15] 0.001 | [16] -0.023

CTNND1 isoform 3 (UniProt O60716)
inactive: erlotinib -0.002 | [1] -0.039 | [2] -0.024 | [3] -0.045 | [4] 0.003 | [5] 0.087 | [6] -0.093 | [7] 0.009 | [8] 0.022 | IRAK-1-4 Inhibitor I 0.004 | ibrutinib 0.01 | [9] 0.001 | ralimetinib -0.058 | [10] -0.028 | [11] 0 | [12] 0.006 | [13] -0.036 | [14] -0.016 | [15] 0.032 | [16] -0.025

DDB2 (UniProt Q92466)
inactive: erlotinib -0.007 | [1] -0.028 | [2] 0.07 | [3] 0.052 | [4] 0.064 | [5] -0.024 | [6] 0 | [7] -0.075 | [8] -0.041 | IRAK-1-4 Inhibitor I 0.026 | ibrutinib 0.075 | [9] -0.016 | ralimetinib 0.009 | [10] -0.033 | [11] -0.007 | [12] 0.091 | [13] -0.003 | [14] 0.009 | [15] 0 | [16] 0.01

DCTN1 (UniProt Q14203)
UniProt Q14203, sequence (Q14203 whole entry, looked up): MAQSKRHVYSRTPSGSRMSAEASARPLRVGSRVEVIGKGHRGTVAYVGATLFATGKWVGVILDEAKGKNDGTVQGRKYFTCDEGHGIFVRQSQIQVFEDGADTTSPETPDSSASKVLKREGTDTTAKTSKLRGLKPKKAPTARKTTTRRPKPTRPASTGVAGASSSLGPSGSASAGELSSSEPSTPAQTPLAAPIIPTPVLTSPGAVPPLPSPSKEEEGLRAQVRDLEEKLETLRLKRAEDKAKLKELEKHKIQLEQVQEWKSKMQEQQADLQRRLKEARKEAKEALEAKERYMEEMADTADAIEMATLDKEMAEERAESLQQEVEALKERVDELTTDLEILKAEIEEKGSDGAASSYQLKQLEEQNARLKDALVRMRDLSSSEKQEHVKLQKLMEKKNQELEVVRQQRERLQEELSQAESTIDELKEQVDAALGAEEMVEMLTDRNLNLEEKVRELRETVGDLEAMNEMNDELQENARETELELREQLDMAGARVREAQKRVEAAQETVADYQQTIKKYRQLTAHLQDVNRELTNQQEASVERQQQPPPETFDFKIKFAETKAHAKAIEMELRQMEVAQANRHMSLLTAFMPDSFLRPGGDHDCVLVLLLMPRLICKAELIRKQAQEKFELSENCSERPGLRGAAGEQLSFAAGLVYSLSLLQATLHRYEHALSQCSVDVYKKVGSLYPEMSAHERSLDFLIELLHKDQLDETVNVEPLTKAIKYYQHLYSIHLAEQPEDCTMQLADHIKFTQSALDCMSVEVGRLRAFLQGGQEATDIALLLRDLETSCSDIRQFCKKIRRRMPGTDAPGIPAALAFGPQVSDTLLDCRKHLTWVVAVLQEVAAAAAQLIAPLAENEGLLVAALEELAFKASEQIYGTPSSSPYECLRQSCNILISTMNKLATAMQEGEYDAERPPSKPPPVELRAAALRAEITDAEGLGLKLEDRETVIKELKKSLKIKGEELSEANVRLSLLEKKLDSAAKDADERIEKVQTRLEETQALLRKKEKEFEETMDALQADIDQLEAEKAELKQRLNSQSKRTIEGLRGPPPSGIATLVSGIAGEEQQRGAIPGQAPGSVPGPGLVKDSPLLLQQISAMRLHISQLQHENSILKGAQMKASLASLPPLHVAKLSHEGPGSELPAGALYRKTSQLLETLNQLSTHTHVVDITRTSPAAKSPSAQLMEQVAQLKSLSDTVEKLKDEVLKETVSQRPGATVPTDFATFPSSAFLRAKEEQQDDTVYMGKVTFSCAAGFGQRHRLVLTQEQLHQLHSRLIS
inactive: erlotinib 0.007 | [1] -0.001 | [2] -0.001 | [3] -0.001 | [4] 0.019 | [5] -0.001 | [6] -0.023 | [7] 0 | [8] -0.003 | IRAK-1-4 Inhibitor I -0.005 | ibrutinib -0.005 | [9] 0.01 | ralimetinib 0.013 | [10] -0.02 | [11] -0.006 | [12] 0.001 | [13] 0.011 | [14] -0.013 | [15] 0.009 | [16] 0.011

CNOT2 (UniProt Q9NZN8)
inactive: erlotinib 0.016 | [1] 0.013 | [2] 0.021 | [3] 0.015 | [4] -0.016 | [5] -0.011 | [6] 0.014 | [7] 0.004 | [8] 0.012 | IRAK-1-4 Inhibitor I 0.007 | ibrutinib 0.022 | [9] 0.037 | ralimetinib 0.016 | [10] -0.013 | [11] -0.001 | [12] -0.01 | [13] 0.03 | [14] 0.006 | [15] -0.007 | [16] 0.011

CORO1A (UniProt P31146)
UniProt P31146, sequence (P31146 whole entry, looked up): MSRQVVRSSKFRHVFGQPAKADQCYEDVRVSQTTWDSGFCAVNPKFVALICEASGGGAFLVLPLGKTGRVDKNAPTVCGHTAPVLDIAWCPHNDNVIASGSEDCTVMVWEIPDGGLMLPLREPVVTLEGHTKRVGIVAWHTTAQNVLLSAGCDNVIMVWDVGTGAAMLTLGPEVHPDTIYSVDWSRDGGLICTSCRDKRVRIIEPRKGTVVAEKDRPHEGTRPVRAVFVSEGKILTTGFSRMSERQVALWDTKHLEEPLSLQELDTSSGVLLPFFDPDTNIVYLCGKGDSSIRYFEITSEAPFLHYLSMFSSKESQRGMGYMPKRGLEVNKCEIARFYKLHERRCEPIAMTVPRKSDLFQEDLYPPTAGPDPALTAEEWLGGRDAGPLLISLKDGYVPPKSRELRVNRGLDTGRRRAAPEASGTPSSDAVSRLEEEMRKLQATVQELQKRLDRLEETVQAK
inactive: erlotinib 0.077 | [1] 0.086 | [2] -0.032 | [3] 0.036 | [4] -0.022 | [5] 0.005 | [6] 0.009 | [7] 0.155 | [8] -0.031 | IRAK-1-4 Inhibitor I 0.021 | ibrutinib 0.028 | [9] -0.031 | ralimetinib -0.015 | [10] -0.021 | [11] 0.055 | [12] 0.018 | [13] -0.107 | [14] 0.025 | [15] -0.036 | [16] 0.012

DNAH10 (UniProt Q8IVF4)
inactive: erlotinib 0.003 | [1] 0.047 | [2] -0.059 | [3] -0.053 | [4] -0.026 | [5] 0.026 | [6] -0.043 | [7] 0.012 | [8] 0.036 | IRAK-1-4 Inhibitor I 0.054 | ibrutinib 0.038 | [9] -0.017 | ralimetinib -0.123 | [10] -0.112 | [11] -0.015 | [12] -0.04 | [13] -0.069 | [14] 0.137 | [15] -0.014 | [16] -0.051

CKM (UniProt P06732)
UniProt P06732, sequence (P06732 whole entry, looked up): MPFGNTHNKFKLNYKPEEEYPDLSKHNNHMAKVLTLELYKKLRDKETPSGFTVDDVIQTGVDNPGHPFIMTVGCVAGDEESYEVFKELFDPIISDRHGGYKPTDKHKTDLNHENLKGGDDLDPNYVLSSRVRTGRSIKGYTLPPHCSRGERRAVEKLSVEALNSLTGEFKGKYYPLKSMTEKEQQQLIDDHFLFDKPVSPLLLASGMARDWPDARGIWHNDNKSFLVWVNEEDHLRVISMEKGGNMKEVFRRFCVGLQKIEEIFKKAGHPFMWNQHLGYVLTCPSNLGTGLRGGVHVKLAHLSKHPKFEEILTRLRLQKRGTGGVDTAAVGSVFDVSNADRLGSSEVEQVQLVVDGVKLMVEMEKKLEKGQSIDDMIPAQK
inactive: erlotinib 0.034 | [1] -0.167 | [2] 0.003 | [3] 0.023 | [4] 0.058 | [5] -0.024 | [6] 0 | [7] -0.017 | [8] 0.038 | IRAK-1-4 Inhibitor I 0.044 | ibrutinib -0.002 | [9] 0.056 | ralimetinib 0.046 | [10] -0.076 | [11] 0.002 | [12] -0.001 | [13] -0.029 | [14] 0.044 | [15] 0.005 | [16] -0.02
